{"source": "paper PMC12136788", "binders": {"B1": {"name": "chr6:136599331:136599332:-_ENSG00000029363_ENST00000527536|hu_mus|motif|central (ssRNA)", "RNA": "GGGAGUUCUACAGUCCGACGAUCGGGGGCAUCUGAGCAUGAUGAACUCUGACUGGGUGGUGUAGCAAUAGGUGAAGGACGGUGAGGUGACCUUGGACUAUUAUCAUAAGCUGAAAGGCCAGGCCAAAUAUCACCAGAAGUAGCCAACAGAGGAUUGAGCAUCA"}, "B2": {"name": "chr15:40462788:40462789:+_ENSG00000156970_ENST00000287598|hu_mus|FALSE|FALSE (ssRNA)", "RNA": "GGGAGUUCUACAGUCCGACGAUCAAAGCGGGGGUCAUUAUAAUAGCGCGUCUCUCCUUGGAGUGCUUCUAUCGCUCUCUCCACUAACGCUGACAUGUUACUCUCUUUCCCCCCUUGAGGGUAGUUCUGUUCUGUCCAAUUAAUCAACAGAGGAUUGAGCAUCA"}, "B3": {"name": "chr2:128501614:128501615:-_ENSMUSG00000014355_ENSMUST00000014499|mus_mus|FALSE|FALSE (ssRNA)", "RNA": "GGGAGUUCUACAGUCCGACGAUCAGCCACAGGGGAUUCGCCUUUGGAGAGGCUUCUGAGAUGUGCUGUCAGGGAGCUGCUAGUAGUUGCAUUCUGCAGGGUCCCUGCCUGCUCAGGGAACUUUAAAACAGCAUUCUCUUCCUCCAACAGAGGAUUGAGCAUCA"}, "B4": {"name": "52131286_52135943_886_CDS_ENSMUSG00000022637_ENSMUST00000114471|mouse|control|control (ssRNA)", "RNA": "GGGAGUUCUACAGUCCGACGAUCCGUGAGAAAUGCCAUGUAUCCCGGGUGAGUCACAGCCAAGAAGUUCCAAUUCCGUAAAAUAGAGCCCCAGGGCUGAAAUAGCCUGGUAAAAAUAUCAAAUUCAAACACUGAGAUGUAAUCCAACAGAGGAUUGAGCAUCA"}, "B5": {"name": "chr1:130485734:130485735:-_ENSMUSG00000045382_ENSMUST00000052172|mus_hu|FALSE|FALSE (ssRNA)", "RNA": "GGGAGUUCUACAGUCCGACGAUCGAUGAAGGAGUCGAUGCUGAUCCCAAUGUAGUAAGGCAGCCAACAGGCGAAGAAAGCCAGGAUGAGGAUGACUGUGGUCUUGAGGGCCUUGCGCUUCUGGUGGCCCUUGGAGUGUGACAGCAACAGAGGAUUGAGCAUCA"}, "B6": {"name": "chr20:61576232:61576233:+_ENSG00000101193_ENST00000266069|hu_hu|FALSE|FALSE (ssRNA)", "RNA": "GGGAGUUCUACAGUCCGACGAUCGGAUCCACCACGCAAGCGCAGGCGCUACUUGGGCUCCUCAAUCACACCCUUGCUGAGGUCUGUCAUUUUGGGAUAUUUUACUUUCUUCUGGUCCAGCUCGUUCUGAGCCCAAAGUAGUAGCAACAGAGGAUUGAGCAUCA"}, "B7": {"name": "chr17:60770872:60770873:+_ENSG00000011028_ENST00000303375|hu_hu|hu_hu_hu_mus_True|28_78 (ssRNA)", "RNA": "GGGAGUUCUACAGUCCGACGAUCUCUUUAAAAAAAAAAAAAAAAAGACAAACAAUAAUAAUGGCACUCGAGAAUCAAGAACUACAAUAGAGGGUCCGCUUUGAGUUGUCCAUGUUCUCGUCCUGCACUGGGACACGGGGACUGCAACAGAGGAUUGAGCAUCA"}, "B8": {"name": "chr17:60770872:60770873:+_ENSG00000011028_ENST00000303375|hu_hu|hu_hu_hu_mus_True|78_88 (ssRNA)", "RNA": "GGGAGUUCUACAGUCCGACGAUCUCUUUAAAAAAAAAAAAAAAAAGUUUAAAAACAAUAAUGGCACUCGAGAAUCAAGAACUACAAUAGAGGGUCCGCUUUGAGUUUUUGUUCACAUCGUCCUGCACUGGGACACGGGGACUGCAACAGAGGAUUGAGCAUCA"}, "B9": {"name": "chr17:60770872:60770873:+_ENSG00000011028_ENST00000303375|hu_hu|hu_hu_hu_mus_True|28_88 (ssRNA)", "RNA": "GGGAGUUCUACAGUCCGACGAUCUCUUUAAAAAAAAAAAAAAAAAGUUUAAAAACAAUAGCACAUUUCGAGAAUCAAGAACUACAAUAGAGGGUCCGCUUUGAGUUGUCCAUGUUCUCGUCCUGCACUGGGACACGGGGACUGCAACAGAGGAUUGAGCAUCA"}, "B10": {"name": "chr17:60770872:60770873:+_ENSG00000011028_ENST00000303375|hu_hu|hu_hu_hu_mus_True|78_78 (ssRNA)", "RNA": "B8 RNA with U47A, U48C, U49A, A52C, C55U"}, "B11": {"name": "chr17:60770872:60770873:+_ENSG00000011028_ENST00000303375|hu_hu|hu_hu_hu_mus_True|58_78 (ssRNA)", "RNA": "B8 RNA with U47A, U48C, U49A, A52C, C55U, A77U, G78C, A86G"}, "B12": {"name": "chr17:60770872:60770873:+_ENSG00000011028_ENST00000303375|hu_hu|hu_hu_hu_mus_True|1_78 (ssRNA)", "RNA": "GGGAGUUCUACAGUCCGACGAUCUCUUUAAAAAAAAAAAAAAAAAGACAAACAAUAAUAAUGGCACUCGAGAAUCAAGAACUACAAUAGAGGGUCCGCUUUGAGUUUUUGUUCACAUCGUCCUGCACUGGGACACGACCAGGACAACAGAGGAUUGAGCAUCA"}, "B13": {"name": "chr17:60770872:60770873:+_ENSG00000011028_ENST00000303375|hu_hu|hu_hu_hu_mus_True|8_78 (ssRNA)", "RNA": "GGGAGUUCUACAGUCCGACGAUCUCUUUAAAAAAAAAAAAAAAAAGACAAACAAUAAUAAUGGCACUCGAGAAUCAAGAACUACAAUAGAGGGUCCGCUUUGAGUUUUUGUUCACAUCGUCCUGCAACGCUGUCGCGGGACUGCAACAGAGGAUUGAGCAUCA"}, "B14": {"name": "chr11:10830335:10830336:-_ENSG00000110321_ENST00000339995|hu_hu|FALSE|FALSE (ssRNA)", "RNA": "GGGAGUUCUACAGUCCGACGAUCGCAGCUGCCUCCUCAGGAUCCGGUCGUCGGGGAUAGGGAAGGGAGGGGAAAGGGGAACGGAAAACAAAAAAAAGGGGGAGGGAAGGGGGAGGAAGGAGUCGGGGACGGCCUCAAACUCAGCAACAGAGGAUUGAGCAUCA"}}, "note": "Substitutions are numbered along the chain they refer to. Over roughly 24,000 sequences, “enrichment r” has its median near 0.99; the highest 2% begin near 3.7. The list comes from a sample in which the highest values are over-represented; it also holds similar and randomly drawn sequences.", "data": [{"target": "T1, UNK ZnF1-3 (human, UniProt Q9C0B0 31-174)", "T1 sequence": "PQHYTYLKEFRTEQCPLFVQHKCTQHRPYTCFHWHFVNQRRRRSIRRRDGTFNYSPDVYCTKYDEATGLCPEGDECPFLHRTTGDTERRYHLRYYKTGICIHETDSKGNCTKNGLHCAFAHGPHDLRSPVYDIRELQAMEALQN", "experiment": "nsRBNS (natural sequence RNA bind-n-seq); RBNS binding buffer (assumed for nsRBNS): 25 mM Tris pH 7.5, 150 mM KCl, 3 mM MgCl2, 0.01% Triton X-100, 500 ug/ml BSA, 20 U/ml SUPERase-In, 4 C; UNK is unkempt and MSI1 is Musashi-1; names of the RNAs are library labels; protein concentration not given here; high values mean tight binding", "units": {"binding signal": "enrichment R"}, "values": [{"binder": "B1", "binding signal": 1.72}, {"binder": "B2", "binding signal": 0.581}, {"binder": "B3", "binding signal": 1.19}, {"binder": "B4", "binding signal": 1.06}, {"binder": "B5", "binding signal": 1.35}, {"binder": "B6", "binding signal": 0.749}, {"binder": "B7", "binding signal": 3.8}, {"binder": "B8", "binding signal": 5.04}, {"binder": "B9", "binding signal": 3.43}, {"binder": "B10", "binding signal": 4.14}, {"binder": "B11", "binding signal": 3.98}, {"binder": "B12", "binding signal": 3.55}, {"binder": "B13", "binding signal": 2.96}, {"binder": "B14", "binding signal": 2.73}]}]}
